Screening data from PubChem BioAssay.
This is a sample that favours compounds with a hit; in the whole collection about 3.6% have one here.
GALK inh: inhibitors of human galactokinase (GALK); P51570; recombinant GALK, Kinase-Glo ATP luminescence, 1 h; Potency, µM (series often up to 57.5 µM), usual class: inhibitors; 44,000 tested, under 10 active; AID 1347072
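Compounds were pinned into ATP buffer, then GALK-galactose mix was added (final 5 nM enzyme, 35 uM ATP, 100 uM galactose, pH 8.0). After 1 h at room temperature, Kinase-Glo Plus was added and luminescence read.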
DRV1 agonist: GPR32 (DRV1) agonism, beta-arrestin recruitment; CHO-K1 GPR32 beta-arrestin PathHunter luminescence, 90 min; zero percent set by DMSO-only wells; activation, % at 76.9 µM; hit rate 2.5% among 48,000; AID 1346428;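 active = activation of at least 60% and not above a set upper limit, about 1 call in 100 departs from these limits; inconclusive = activation of 40% to 60%, or above that upper limit; inactive = activation under 40%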
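Agonism was scored as beta-arrestin recruitment to ProLink-fused GPR32 in stably transfected CHO-K1 cells, giving a chemiluminescent beta-Gal signal; compounds were incubated 90 min at 37 °C.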
HTT promoter inh: inhibits huntingtin promoter activity | Potency, µM (doses to about 57.5 µM), actives largely listed as inhibitors | hit rate 0.93% among 48,000 | HEK293 HTT promoter firefly luciferase reporter, 24 h; note: nearly all actives have a fitted effect of over 50% in size
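Quantitative HTS used concentration series of up to 57.5 uM final on HEK293 luciferase reporter cells, 24 h at 37 degrees C. Readout was Dual-Glo firefly luminescence.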
HTT-AS act: activators of huntingtin-antisense promoter activity; HEK293 HTT-AS promoter firefly luciferase reporter, 24 h; response scale: percent change from vehicle, -100% = no light; Potency, µM (titrated, usually from 57.5 µM), most hits filed as activators; hit rate 0.24% among 48,000; AID 1508624; note: nearly all actives have a fitted effect of over 55% in size
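Luminescence was read after Dual-Glo reagent and a 10 min room-temperature incubation. Values were normalized to vehicle (0% activity) and zero RLU (-100% activity). Reporter HEK293 cells had been exposed to compounds (up to 57.5 uM final) for 24 h.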
PTAP-TSG101 blk: inhibitors of HIV-1 PTAP binding to human TSG101, validation; 44,000 tested, under 10 active; Potency, µM (doses to about 115 µM), hits mostly inhibitors; Fluorescence polarization, FITC-PTAP peptide/Tsg101, 20 min
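FITC-labeled PTAP peptide (50 nM final) binding to Tsg101 binding domain (10 uM final) read by fluorescence polarization after 20 min at r.t. in HEPES pH 7.5 buffer. Actives by CRC class, <25 µM.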
B2AR arrestin ag: agonists recruiting beta-arrestin to human beta2-adrenergic receptor | HTLA Tango cells, beta-arrestin recruitment, luciferase luminescence, 18 h | Potency, µM (doses to about 46.1 µM), most hits filed as activators | 44,000 tested, under 10 active | P07550
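Ligand-induced beta-arrestin recruitment to recombinant beta2-AR is measured via a tTA-driven luciferase reporter in Tango cells after 18 hr compound exposure at 37 degrees C. Concentrations span up to 46 microM.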
A number is an active result; . = inactive; ? = inconclusive; / = no result given. Unless noted, calls come from the whole dose curve; as a rule, active = well fitted curve in the direction sought with a large enough effect; inconclusive = small, poorly fitted or top-dose-only effect, or another doubt; inactive = no such curve, though single readings can be large; an effect the other way counts as inactive or inconclusive.

SMILES | GALK inh | DRV1 agonist | HTT promoter inh | HTT-AS act | PTAP-TSG101 blk | B2AR arrestin ag
O=C1NC(O)CCN1[C@@H]1O[C@H](CO)[C@H](O)[C@H]1O (stereo not given in full) | / | / | . | . | / | /
O=C(NCCc1ccccc1)c1c[nH]c2ccc(S(=O)(=O)Nc3ccccc3F)cc2c1=O | . | . | . | . | . | .
CCC1CCc2nc3sc(C(=O)Nc4ccc(F)c(F)c4)c(N)c3cc2C1 (stereo not given) | . | . | . | . | . | .
O=C(NCc1ccccc1Cl)C1CCC(CNS(=O)(=O)c2ccc(Br)s2)CC1 (stereo not given) | . | 98.2 | . | . | . | .
COc1ccc(-c2nc(CSCC(=O)N3CCN(c4cccc(C)c4C)CC3)c(C)o2)cc1OC | . | . | 12.6µM | . | . | .
O=C(CCCCCCC(=O)Nc1ccc([C@H]2O[C@@H](CSc3nc(-c4ccccc4)c(-c4ccccc4)o3)C[C@@H](c3ccc(CO)cc3)O2)cc1)NO | / | / | . | . | / | /
CCOc1ccc(CCNc2ncnc3onc(C)c23)cc1OCC | . | 64 | ? | . | . | .
O=C(NCc1ccccc1)[C@H](Cc1ccccc1)NC(=O)[C@@H]1O[C@@H]1C(=O)NCCc1ccc(O)cc1 | / | / | . | . | / | /
Fc1ccc(Nc2nc(SCc3ccc(Cl)cc3)nc3ccccc23)cc1 | . | . | . | . | . | .
Cn1c(=O)n(C)c2cc(N3CCCC3)c(NC(=O)Nc3ccccc3)cc21 | . | . | . | . | . | .
COc1ccc(NC(=O)c2sc3nc4c(cc3c2N)CN(C(C)C)CC4)c(OC)c1 | . | 81 | . | . | . | .
Cc1c(N)cccc1C(F)(F)F | / | . | . | . | / | /
COc1ccccc1-c1cc2nc(C)c(CCC(=O)NCCc3ccc(SC)cc3)c(C)n2n1 | . | . | 20µM | . | . | .
COc1ccc(CNc2ncnc3onc(C)c23)cc1 | . | . | ? | . | . | .
Cc1ccc(-n2ncc3c(NCCc4ccccc4)ncnc32)cc1C | . | . | . | ? | . | .
Cc1oc(-c2ccccc2)nc1CCC(=O)c1ccc(CC2SC(=O)NC2=O)cc1 (stereo not given) | / | 74 | . | . | / | /
COc1ccccc1Nc1ncc2c(n1)CCN(CC(C)C)C2 | . | . | . | 13µM | . | .
CCOc1ccccc1NC(=O)c1c(NC(=O)COc2ccccc2)sc2c1CCCC2 | . | 105.2 | . | . | . | .
